The text below walks through data of PubChem BioAssay.

The source made the active and inactive calls.

Assay [1] can be described thus: small molecules captured by biotinylated probe aFSTL3 – biochemical, small-molecule microarray, fluorescence 635/667, stem cell growth factor project, primary screen (AID 1064).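 Also: measures binding of the biotinylated anti-FSTL3 antibody to printed compounds.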 The following applies: higher = more signal.
The nature of assay [2]: binders from COS7 lysate, DM2A8 probe, primary screen, torsin A project, cell lysate, small-molecule microarray, fluorescence 635/667 (AID 1065). The following applies: higher = more signal, COS7 lysate expressing mutant human TOR1A.
The nature of assay [3]: small molecules captured by biotinylated probe aFGF2 – biochemical, small-molecule microarray, fluorescence 635/667, stem cell growth factor project, primary screen (AID 1067).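 Also: measures binding of biotinylated aFGF2 protein to printed compounds on slides; z-score merges feature fluorescence and signal-to-noise across triplicate slides.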 The following applies: higher = more signal.
A short description of assay [4]: small molecules captured by biotinylated probe aFGF10 – biochemical, small-molecule microarray, fluorescence 635/667, stem cell growth factor project, primary screen (AID 1071).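 Also: score merges 667 nm spot intensity and signal to noise from triplicate slides.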 To be noted: higher = more signal.
For assay [5], the target named is Neurogenic locus notch homolog protein 2 (Homo sapiens) (UniProt Q04721). Put plainly: small molecules binding Notch2 protein – biochemical, small-molecule microarray, 635 nm fluorescence, stem cell growth factors, primary screen (AID 1073). To be noted: higher = more signal.
In assay [6] the target is Pro-neuregulin-1, membrane-bound isoform (Homo sapiens) (UniProt Q02297). Put plainly: small molecules binding neuregulin-1 protein – biochemical, small-molecule microarray, fluorescence 635/667, psychiatric disease protein project, primary screen (AID 1075).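 Also: score combines 667 nm spot fluorescence with signal to noise.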 The following applies: NRG1 binding, 635 nm fluorescence, higher = more signal.
The test system of assay [7] is Neuregulin-1 EGF-like domain. Put plainly: small molecules binding NRG1 EGF domain – biochemical, small-molecule microarray, 635 nm fluorescence, primary screen (AID 1081).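 Also: binding of the protein to compounds printed on small-molecule microarray slides.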 The following applies: higher = more signal.
Assay [8] is described as follows: FRG1 expression reporter modulators in myotubes – cell-based, C2C12 myotubes, firefly/Renilla luciferase, luminescence, FRG1 inhibition for FSHD, primary screen (AID 1084). The following applies: FRG1 promoter luciferase, higher = more signal, called active from +8 up or from −8 down.
Assay [9] in a line: small molecules captured by biotinylated probe aFST – biochemical, small-molecule microarray, fluorescence 635/667, stem cell growth factor project, primary screen (AID 1086).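 Also: score merges 667 nm fluorescence with signal-to-noise of each printed compound spot.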 To be noted: higher = more signal.
Assay [10] can be described thus: binders of probe aHhip on microarray, primary screen, stem cell growth factor project, biochemical, small-molecule microarray, fluorescence 635/667 (AID 1087).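 Also: score merges spot fluorescence at 667nm with spot signal to noise ratio.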 To be noted: higher = more signal.
Assay [11] has as its system PRMT1 (protein arginine N-methyltransferase 1). Put plainly: small molecules binding arginine methyltransferase PRMT1 – biochemical, small-molecule microarray, 635 nm fluorescence, primary screen (AID 1088).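 Also: binding of Prmt1 protein to compounds spotted on small-molecule microarray slides.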 The following applies: higher = more signal.
Assay [12] is described as follows: growth effects on S. cerevisiae YJM789 – YJM789 clinical isolate, OD600, 24 h, basal, primary screen (AID 1089).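 Also: growth of clinical yeast isolate S. cerevisiae YJM 789 seeded 1000 cells per well; test concentration not given here.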 To be noted: higher = more signal, called active from +8 up or from −8 down.
Assay [13] is described as follows: S. pombe growth modifiers, basal conditions – strain 972, OD600, 24 h, no modulator, primary screen (AID 1090).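 Also: basal condition with compound alone and no growth modifier present; test concentration not given here.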 To be noted: S. pombe 972 growth, higher = more signal, called active from +8 up or from −8 down.
The nature of assay [14]: budding yeast growth modifiers under rapamycin – strain BY4716, OD600, 96 h, primary screen (AID 1091). Also: test concentration not given here. To be noted: S. cerevisiae BY4716 + rapamycin, higher = more signal, called active from +8 up or from −8 down.
Assay [15] has as its target Torsin-1A-interacting protein 2 (Homo sapiens) (UniProt Q8NFQ8). Briefly: small molecules binding lysate-expressed LULL1 – cell lysate, human LULL1 lysate, 635/667 nm fluorescence, primary screen (AID 1092).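 Also: probe is lysate of COS7 cells overexpressing human LULL1; score merges per-feature 667 nm fluorescence with signal-to-noise.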 The following applies: small-molecule microarray, hLULL1 lysate binding, 635 nm fluorescence; higher = more signal.
Assay [16] in a line: optical density change of DRC41 E. coli – strain DRC41, OD650, 24 h, E. coli filamentation project, primary screen (AID 1093).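 Also: MC1000 strain lacking acrAB efflux and sulA so SOS filamentation is blocked; test concentration not given here.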 To be noted: E. coli DRC41 growth, higher = more signal, called active from +8 up or from −8 down.
Assay [17] in a line: probe aLefty2 binding to arrayed compounds – biochemical, biotinylated probe, 635/667 nm fluorescence, primary screen (AID 1094).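 Also: score merges spot fluorescence near 667 nm with spot signal-to-noise ratio.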 To be noted: small-molecule microarray, higher = more signal.
Assay [18] concerns Noggin (protein binding on small-molecule microarray). Briefly: small molecules binding Noggin protein – biochemical, 635/667 nm fluorescence, primary screen (AID 1095).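 Also: score merges 667 nm feature fluorescence with signal to noise over triplicate slides.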 To be noted: 635 nm fluorescence, higher = more signal.
Assay [19] concerns the target Neurogenic locus notch homolog protein 3 (Homo sapiens) (UniProt Q9UM47). Put plainly: small molecules binding NOTCH3 protein – biochemical, 635/667 nm fluorescence, primary screen (AID 1096). To be noted: small-molecule microarray, 635 nm fluorescence, higher = more signal.
Assay [20] can be described thus: probe aEGFR binding to arrayed compounds – biochemical, biotinylated probe, 635/667 nm fluorescence, primary screen (AID 1097).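 Also: probe is a biotinylated anti-EGFR antibody binding compounds printed on slides; score combines fluorescence near 667 nm and signal to noise of each spot.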 The following applies: small-molecule microarray, higher = more signal.

Sequence of Torsin-1A-interacting protein 2 (Homo sapiens) (Q8NFQ8 whole entry, looked up): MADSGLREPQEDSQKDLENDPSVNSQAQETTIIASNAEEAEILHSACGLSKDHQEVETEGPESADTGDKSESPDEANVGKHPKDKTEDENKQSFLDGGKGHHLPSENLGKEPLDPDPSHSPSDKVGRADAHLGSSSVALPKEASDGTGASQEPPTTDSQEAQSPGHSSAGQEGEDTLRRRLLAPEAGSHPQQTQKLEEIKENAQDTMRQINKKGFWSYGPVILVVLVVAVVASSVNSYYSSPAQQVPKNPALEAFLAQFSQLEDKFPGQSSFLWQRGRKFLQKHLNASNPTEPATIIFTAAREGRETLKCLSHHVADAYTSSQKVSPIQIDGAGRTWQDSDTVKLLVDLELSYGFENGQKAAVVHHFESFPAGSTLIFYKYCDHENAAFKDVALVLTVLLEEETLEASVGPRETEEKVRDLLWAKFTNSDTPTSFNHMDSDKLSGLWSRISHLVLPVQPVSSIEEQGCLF
Sequence of Neurogenic locus notch homolog protein 3 (Homo sapiens) (Q9UM47 whole entry, looked up): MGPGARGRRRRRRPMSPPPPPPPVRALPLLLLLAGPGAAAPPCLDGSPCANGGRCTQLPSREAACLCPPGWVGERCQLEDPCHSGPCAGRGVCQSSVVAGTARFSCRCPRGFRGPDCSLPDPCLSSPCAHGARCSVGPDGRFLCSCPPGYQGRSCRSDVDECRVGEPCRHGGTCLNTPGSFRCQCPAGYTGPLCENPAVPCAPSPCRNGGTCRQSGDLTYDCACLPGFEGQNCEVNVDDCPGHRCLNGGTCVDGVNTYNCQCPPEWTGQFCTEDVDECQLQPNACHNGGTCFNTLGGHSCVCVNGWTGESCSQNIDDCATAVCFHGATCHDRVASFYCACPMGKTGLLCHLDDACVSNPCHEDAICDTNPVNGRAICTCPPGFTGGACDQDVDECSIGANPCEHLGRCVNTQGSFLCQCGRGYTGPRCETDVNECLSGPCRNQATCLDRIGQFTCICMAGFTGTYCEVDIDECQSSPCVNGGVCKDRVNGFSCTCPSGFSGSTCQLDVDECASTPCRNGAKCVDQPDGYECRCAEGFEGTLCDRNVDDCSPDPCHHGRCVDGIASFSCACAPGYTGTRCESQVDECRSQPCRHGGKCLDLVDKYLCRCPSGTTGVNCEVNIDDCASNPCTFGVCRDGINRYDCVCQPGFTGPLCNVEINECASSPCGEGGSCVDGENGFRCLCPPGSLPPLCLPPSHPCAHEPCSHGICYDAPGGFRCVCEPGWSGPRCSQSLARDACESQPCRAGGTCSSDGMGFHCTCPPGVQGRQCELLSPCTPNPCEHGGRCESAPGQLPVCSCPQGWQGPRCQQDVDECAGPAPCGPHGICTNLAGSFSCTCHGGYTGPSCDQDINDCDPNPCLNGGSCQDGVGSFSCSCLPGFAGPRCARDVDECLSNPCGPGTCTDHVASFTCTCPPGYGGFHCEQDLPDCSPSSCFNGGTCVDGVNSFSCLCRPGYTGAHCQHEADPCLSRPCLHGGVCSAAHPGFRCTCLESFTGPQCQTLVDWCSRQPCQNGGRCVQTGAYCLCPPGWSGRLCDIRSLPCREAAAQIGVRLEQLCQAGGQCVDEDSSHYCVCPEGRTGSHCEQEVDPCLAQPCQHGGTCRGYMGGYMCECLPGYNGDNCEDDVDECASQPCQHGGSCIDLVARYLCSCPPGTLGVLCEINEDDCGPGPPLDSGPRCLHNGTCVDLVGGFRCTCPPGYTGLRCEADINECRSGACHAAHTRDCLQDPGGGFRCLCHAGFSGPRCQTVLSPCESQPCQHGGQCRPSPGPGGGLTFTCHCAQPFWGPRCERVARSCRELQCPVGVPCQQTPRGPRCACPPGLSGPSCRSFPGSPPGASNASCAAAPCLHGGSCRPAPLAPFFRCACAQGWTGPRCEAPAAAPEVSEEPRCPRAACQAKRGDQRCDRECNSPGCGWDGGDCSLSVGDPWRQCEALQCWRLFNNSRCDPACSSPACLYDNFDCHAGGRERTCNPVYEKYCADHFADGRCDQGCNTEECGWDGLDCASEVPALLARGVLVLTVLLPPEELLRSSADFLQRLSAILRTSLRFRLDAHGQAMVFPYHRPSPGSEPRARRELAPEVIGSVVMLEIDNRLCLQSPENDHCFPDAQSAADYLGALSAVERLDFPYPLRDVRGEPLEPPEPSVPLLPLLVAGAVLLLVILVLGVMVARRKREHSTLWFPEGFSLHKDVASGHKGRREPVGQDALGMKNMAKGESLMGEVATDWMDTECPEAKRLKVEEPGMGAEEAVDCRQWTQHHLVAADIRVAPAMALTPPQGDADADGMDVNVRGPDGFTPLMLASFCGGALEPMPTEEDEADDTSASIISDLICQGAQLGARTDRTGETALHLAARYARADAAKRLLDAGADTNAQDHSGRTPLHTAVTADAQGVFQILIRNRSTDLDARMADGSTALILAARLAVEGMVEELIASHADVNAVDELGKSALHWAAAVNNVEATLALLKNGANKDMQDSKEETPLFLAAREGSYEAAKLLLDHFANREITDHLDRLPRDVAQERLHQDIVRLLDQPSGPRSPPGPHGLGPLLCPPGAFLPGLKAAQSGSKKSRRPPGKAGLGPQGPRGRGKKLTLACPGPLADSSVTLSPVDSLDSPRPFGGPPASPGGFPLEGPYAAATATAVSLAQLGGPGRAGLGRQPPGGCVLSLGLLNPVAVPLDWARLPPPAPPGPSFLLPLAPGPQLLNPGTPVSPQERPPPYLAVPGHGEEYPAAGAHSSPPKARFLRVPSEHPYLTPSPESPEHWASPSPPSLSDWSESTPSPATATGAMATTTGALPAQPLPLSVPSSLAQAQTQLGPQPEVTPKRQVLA
Sequence of Pro-neuregulin-1, membrane-bound isoform (Homo sapiens) (Q02297 whole entry, looked up, the tested form may be a part, canonical isoform): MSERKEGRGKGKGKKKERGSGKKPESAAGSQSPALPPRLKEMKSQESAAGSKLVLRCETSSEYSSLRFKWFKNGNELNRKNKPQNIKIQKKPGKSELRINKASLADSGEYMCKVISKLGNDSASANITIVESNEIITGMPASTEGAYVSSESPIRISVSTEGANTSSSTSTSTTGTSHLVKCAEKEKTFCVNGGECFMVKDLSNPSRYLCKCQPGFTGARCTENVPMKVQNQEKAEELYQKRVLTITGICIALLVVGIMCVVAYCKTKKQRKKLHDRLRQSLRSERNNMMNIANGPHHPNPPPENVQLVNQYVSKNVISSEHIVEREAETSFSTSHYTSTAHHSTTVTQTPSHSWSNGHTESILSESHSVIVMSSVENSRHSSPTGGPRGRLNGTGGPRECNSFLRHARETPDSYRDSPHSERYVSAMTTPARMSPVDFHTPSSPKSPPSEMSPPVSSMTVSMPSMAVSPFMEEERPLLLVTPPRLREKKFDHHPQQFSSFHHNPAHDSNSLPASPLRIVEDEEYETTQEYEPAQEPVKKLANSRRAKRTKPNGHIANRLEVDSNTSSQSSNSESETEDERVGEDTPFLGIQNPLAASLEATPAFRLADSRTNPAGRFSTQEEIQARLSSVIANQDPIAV

For the compound `C=CC[C@]12N=C(c3ccc(OCCCO)cc3)O[C@H]1c1ccccc1N(CCS(=O)(=O)c1ccccc1)C2=O`, the composite z-score was 0.288 in [1]; -0.312 in assay [2]; 0.0124 in assay [3]; -0.0268 in [4]; 1.07 in assay [5]; 1.13 in [6]. For the same compound, the composite z-score in assay [7] is 1.32; in assay [9] it was 0.0964; in assay [10], -0.3; in assay [11], 1.49; in assay [15], 2.14; in assay [17], 0.0561. In addition, the composite z-score in assay [18] was 0.698; in assay [19] it was 1.07; in assay [20] it was -0.0828. The z-score was -3.1 (inactive) in assay [8]; -1.07 (inactive) in [12]; -1.51 (inactive) in [13]; 0.811 (inactive) in assay [14]; 1.02 (inactive) in [16].

`COc1ccc(CCNC(=O)[C@@]2(c3ccc([N+](=O)[O-])cc3)CC(=O)N(CC34CC5CC(CC(C5)C3)C4)[C@@H]2c2ccc(CO)cc2I)cc1`: the composite z-score in assay [1] was -0.235; in assay [2], 1; in assay [3] it was 0.0569; in [4] it was 0.377; in [5], 0.6; in assay [6], 1.09. Also, the composite z-score was 1.2 in assay [7]; -0.0217 in [9]; -0.446 in [10]; 1.54 in [11]; 2.83 in assay [15]; -0.387 in assay [17]. The composite z-score in [18] is 1.52; in assay [19], 1.1; in assay [20], -0.151. For the same compound, the z-score in [8] is -1.64 (inactive); in assay [12], 0.484 (inactive); in [13], 0.369 (inactive); in assay [14] it was 6.17 (inactive); in assay [16] it was 0.376 (inactive).

As to `C=CCNC(=O)[C@H]1[C@@H]2C(=O)O[C@@H](c3ccccc3)[C@@H](c3ccccc3)N2[C@@H](c2ccc(OCCO)cc2)[C@]12C(=O)Nc1ccc(C#CCC(C(=O)OC)C(=O)OC)cc12`, the composite z-score in assay [1] was -0.378; in [2], 0.632; in assay [3] it was 0.0501; in [4] it was 0.441; in assay [5], 1.17; in assay [6], 1.17. The composite z-score is 1.18 in [7]; 0.452 in [9]; 0.0373 in assay [10]; 1.56 in assay [11]; 2.74 in assay [15]; 0.187 in assay [17]. Further, the composite z-score in assay [18] is 0.608; in [19], 1.08; in [20], -0.004. Besides, the z-score in assay [8] is 0.0693 (inactive); in assay [12], 1.63 (inactive); in assay [13], 1.79 (inactive); in assay [14], 5.79 (inactive); in [16] it was 0.0251 (inactive).

As for `COc1ccc([Si](C)(C)[C@@H]2[C@@H](CCn3cc([C@H](O)c4ccccc4)nn3)O[C@]3(C(=O)N(Cc4cccc(N5CCC5=O)c4)c4ccccc43)[C@H]2C)cc1`, the composite z-score is -0.0168 in [1]; -0.185 in assay [2]; -0.116 in assay [3]; 0.232 in assay [4]; -0.205 in assay [5]; 0.292 in [6]. Further, the composite z-score in assay [7] was 0.729; in [9], -0.162; in assay [10], -0.249; in [11], -0.284; in [15], 0.167; in assay [17] it was -0.0956. The values for the composite z-score in assay [18], in [19] and in assay [20] were 0.459, -0.468 and -0.0267, respectively. Further, the z-score in assay [8] was 0.795 (inactive); in assay [12] it was -0.442 (inactive); in assay [13] it was 1.23 (inactive); in assay [14], 2.14 (inactive); in assay [16], -0.546 (inactive).

As to `C=C(CCCC)C(=O)CC[C@H](OC(=O)c1cccnc1)c1ccc(OCCO)cc1`, the composite z-score in [1] was 0.242; in [2], 1.4; in assay [3] it was -0.116; in assay [4], 0.149; in assay [5], -0.65; in assay [6], 0.766. For the same compound, the composite z-score was 0.761 in assay [7]; -0.0065 in [9]; -0.0994 in [10]; 0.417 in [11]; 0.434 in assay [15]; -0.0547 in [17]. Moreover, the composite z-score in assay [18] was 0.134; in [19] it was -0.364; in [20], 0.0089. Moreover, the z-score is -0.916 (inactive) in [8]; 0.0275 (inactive) in [12]; -3.48 (inactive) in assay [13]; 0.364 (inactive) in assay [14]; 0.02 (inactive) in assay [16].
